40 compounds from PubChem BioAssay (NCATS) can be followed below.

Records with an inconclusive call do not appear. Values without a mark were called inactive. Activity calls are given as the source filed them. The call rests on the fitted dose curve; in most records, active means well fitted cell-killing curve with a large enough effect; inconclusive means small, poorly fitted or top-dose-only effect; inactive means flat fitted curve, though single readings scatter. Peptide text beside a SMILES is read from it. * marks the point of attachment. Cbz = O=C(OCc1ccccc1)*
Potency means the concentration at half of the fitted maximal effect.

A short description of the assay: Quantitative highthroughput screen to assess conditional lethalithy of P12 Ichikawa cells grown in RPMI1640 with dialyzed fetal bovine serum (RPMI+ds) (AID 1963880). Further: nearly all actives have a fitted effect of over 35% in size. As to conditions: ATP luminescence, 48 h; Potency: P12-Ichikawa viability; series mostly up to 45.8 µM; viability: at the top concentration. An excerpt: Assay Provider: Jason Cantor Ph.D.
Department of Biochemistry
University of Wisconsin-Madison, Madison, WI, USA
Chemical screening studies have identified drug sensitivities across hundreds of cancer cell lines but most putative therapeutics fail to translate. Discovery and development of drug candidates in models that more accurately reflect nutrient levels in human blood is a major challenge. Here we performed high-throughput screens in conventional versus Human Plasma-Like Medium (HPLM) to identify compounds that were "missed" when screening using the artificial culture condition. Sets of conditional anticancer compounds spanned phases of clinical development and included non-oncology drugs were assessed. […] We also traced conditional phenotypes for several chemotherapeutics to availability of HPLM-specific metabolites and confirmed others for compounds whose reported targets are encoded by nonessential genes. Our findings establish generalizable strategies for exploiting conditional lethality in HPLM to reveal therapeutic candidates and mechanisms of action in cancer cells.
Described herein are the results of each viability screens against three cell lines: NOMO1 (an acute myeloid leukemia cell line); P12-Ichikawa (a T-cell acute lymphoblastic leukemia); and SEM (a B-cell ALL). Each assay was screened using 3 different cell culture media: homemade human plasma-Like medium with 10% dialyzed fetal bovine serum (HPLM+ds); RPMI1640 with 10% untreated FBS and 5mM glucose (RPMI+s); and RPMI1640 with 10% dialyzed fetal bovine serum and 5 mM glucose (RPMI+ds).
PROTOCOL TABLE (as described by Inglese J, Shamu CE and Guy RK. 2007)
SEQUENCE No. (e.g., 1, 2, 3, etc.); […] (e.g., Cells, Incubation, Reagent, etc.); VALUE and DESCRIPTION.
1; Cells; 5 uL; white, solid bottom 1536-well Greiner assay plate.
2; Compounds; 23 nL; Kalypsis pin tool (Wako USA) equipped with a 1536-well pin head to transfer to the assay plates.
3; Incubation; 48 hours; 37C incubation.
4; Reagent; 3 uL; CellTiter Glo (Promega).
5; Incubation; 5 min, room temperature
6; Detection; Luminescence, Viewlux PerkinElmer.
NOTES (numbers refer to Sequence numbers above)
1. Briefly, 5 ul of cell reagent was dispensed using a Multidrop Combi Dispenser. The NOMO1 and SEM cells were plated at 500 cells/well and the P12-Ichikawa line at 1000 cells/well.
2. After seeding the cells, 23 nL of MIPE 4.1 library compounds (in DMSO) were added to each plate using a Kalypsys 1536 Pintool dispenser. Bortezomib at final concentration of […] and DMSO were added to each plate as positive and negative controls respectively. For each screen, MIPE 4.1 compounds were added over an eleven-point concentration range […] in 3-fold dilutions.
3. Each plate was covered with a stainless steel gasketed lid to prevent evaporation and incubated for 48 hour at 37C, 95% relative humidity, and 5% CO2.
4-5. Three microliter CellTilter-GloTM luminescent substrate mix (Promega) reagent was added to the assay plate and incubated at room temperature for 5 min.
6. The luminescence signal was measured using a ViewLux (PerkinElmer) multiplate reader with a 2 second exposure time per plate. Data for each compound were normalized as percent viability such that measurements for DMSO and the empty well controls in each plate were defined as 100% and 0%, respectively.
Turning to `COc1ccc(F)c(F)c1C(=O)c1cnc(NC2CCN(S(C)(=O)=O)CC2)nc1N`, the Potency was 11.8 µM (active).
`COc1ccc(-c2nc3ccc(C4=NNC(=O)CC4C)cc3[nH]2)cc1` (stereo not given): the viability (in general, a read-out of living cells in per cent, often relative to untreated cells) is 79%.
For the compound `CC(C)C[C@@H](C=O)NC(=O)[C@H](CC(C)C)NC(=O)[C@H](CC(C)C)NC(=O)OCc1ccccc1` (Cbz-Leu-Leu-Leu-aldehyde), the Potency is 2.64 µM (active).
Turning to `CN(C)CCN(Cc1ccc(Cl)cc1)c1ccccn1`, the “viability” value was 91%.
Turning to `CC(C)[C@H](O)C(=O)N[C@@H](C)C(=O)N[C@@H]1C(=O)N(C)CCc2ccccc21`, the “viability” value is 101%.
For the compound `CN(C(Cc1ccc(OS(=O)(=O)c2cccc3cnccc23)cc1)C(=O)N1CCN(c2ccccc2)CC1)S(=O)(=O)c1cccc2cnccc12` (stereo not given), the Potency is 18.7 µM (active).
With `O=C(C=Cc1ccc(O)cc1)c1ccc(O)cc1O`, the Potency is 13.2 µM (active).
As for `C=CC(=O)Nc1cc2c(Nc3ccc(F)c(Cl)c3)ncnc2cc1OCCCN1CCOCC1`, the “viability” value was 92.2%.
Take `COc1cc2ncnc(Nc3cccc(Br)c3)c2cc1OC`: the “viability” value is 96.7%.
Turning to `O=C1NC(=O)C(=Cc2ccc3nccnc3c2)S1`, the “viability” value was 102% [at 23.2 µM].
Take `CC=C1NC(=O)[C@H]2CSSCCC=C[C@H](CC(=O)N[C@H](C(C)C)C(=O)N2)OC(=O)[C@H](C(C)C)NC1=O`: the Potency was 0.0372 µM (active).
On the same count and under the same terms, then `Cc1cc(Nc2ncc(Cl)c(Nc3ccccc3S(=O)(=O)C(C)C)n2)c(OC(C)C)cc1C1CCNCC1`, with 23.4 µM (active).
Regarding `Cc1coc2c1C(=O)C(=O)c1c-2ccc2c1CCCC2(C)C`, the “viability” value was 104%.
On to `O=C(O)c1cccnc1Nc1cccc(C(F)(F)F)c1`, for which the “viability” value is 101%.
Consider `NC(N)=NC(=O)c1nc(Cl)c(N)nc1N`, for which the Potency is 13.2 µM (active).
On to `Nc1nc(=O)n([C@H]2C[C@H](O)[C@@H](CO)O2)cc1F`, for which the Potency was 0.0833 µM (active).
Regarding `Cc1ncc([N+](=O)[O-])n1CCO`, the “viability” value is 105%.
For the compound `Cc1cc(SCc2sc(-c3ccc(C(F)(F)F)cc3)nc2C)ccc1OCC(=O)O`, the “viability” value is 97.2%.
Take `CC(C)(C#N)c1cc(Cn2cncn2)cc(C(C)(C)C#N)c1`: the “viability” value is 99.6%.
In the case of `CC[C@H](C=C[C@@H](C)[C@H]1CC[C@H]2[C@@H]3CC=C4C[C@@H](O)CC[C@]4(C)[C@@H]3CC[C@]12C)C(C)C`, the “viability” value is 107% [at 23.2 µM].
Consider `COc1ccc(-c2ccc3c(N4CCOCC4)nc(N4C[C@@H](C)O[C@@H](C)C4)nc3n2)cc1CO`, for which the Potency was 1.87 µM (active).
With `Cc1ccc([N+](=O)[O-])cc1S(=O)(=O)N(C)N=Cc1cnc2ccc(Br)cn12`, the Potency was 0.132 µM (active).
As for `CN[C@H]1[C@@H](O)[C@@H]2O[C@@H]3O[C@H](C)CC(=O)[C@]3(O)O[C@@H]2[C@@H](NC)[C@H]1O`, the “viability” value was 101%.
For the compound `Cn1cc(-c2cnn3c(N)c(Br)c([C@H]4CCCNC4)nc23)cn1`, the Potency is 2.64 µM (active).
On to `COc1ccc(COc2cc3oc(=O)c4cc(C(C)O)ccc4c3cc2OC)cc1` (stereo not given), for which the “viability” value is 92.7%.
Turning to `Cn1cc(CNCC2CCN(c3ncc(C(=O)NO)cn3)CC2)c2ccccc21`, the Potency is 0.372 µM (active).
Turning to `CN1[C@@H]2CCC[C@@H]1CC(NC(=O)c1nn(C)c3ccccc13)C2` (stereo not given in full), the “viability” value was 102%.
Consider `COc1ccc(CCC(=O)c2c(O)cc(O[C@@H]3O[C@H](CO)[C@@H](O)[C@H](O)[C@@H]3O[C@@H]3O[C@@H](C)[C@H](O)[C@@H](O)[C@@H]3O)cc2O)cc1O`, for which the “viability” value was 104%.
On the same count and under the same terms, then `O=C(O)C1=NC(C(=O)O)CC(C=CN2c3cc(O)c(OC4OC(CO)C(O)C(O)C4O)cc3CC2C(=O)O)=C1` (stereo not given), with 103%; and `O=S(=O)(NCCNCC=Cc1ccc(Br)cc1)c1cccc2cnccc12`, with 92.2%; and `C[C@]12C=CC(=O)C=C1CC[C@@H]1[C@@H]2C(=O)C[C@@]2(C)[C@H]1CC[C@]2(O)C(=O)CO`, with 95.3% [at 23.2 µM].
In the case of `CC[C@@]1(O)C(=O)OCc2c1cc1n(c2=O)Cc2cc3c(CN(C)C)c(O)ccc3nc2-1`, the Potency is 0.0743 µM (active).
`Nc1nc(OCc2ccccc2)c2[nH]cnc2n1`: the “viability” value was 99.3%.
On the same count and under the same terms, the result for `CCN(CC)CCCC(C)Nc1nc(C)cc(Nc2ccc3nc(C)cc(N)c3c2)n1` (stereo not given) reads 89.7%.
With `CCN(CC)CCOc1ccc(C(=C(Cl)c2ccccc2)c2ccccc2)cc1`, the Potency is 20.9 µM (active).
Regarding `NCCCCNCCCN`, the Potency was 23.5 µM (active).
Consider `CSc1cccc(Nc2ncc3cc(-c4c(Cl)cccc4Cl)c(=O)n(C)c3n2)c1`, for which the “viability” value is 88.1%.
As to `Cc1cn([C@@H]2C[C@@H](O)[C@H](CO)O2)c(=O)[nH]c1=O`, the Potency was 23.5 µM (active).
Take `O=C1NC(=O)C(=Cc2ccc(-c3ccc(F)cc3)o2)S1`: the “viability” value is 103%.
On the same count and under the same terms, the result for `NC[C@H]1O[C@H](O[C@H]2[C@@H](O)[C@@H](O[C@H]3O[C@H](CO)[C@@H](O)[C@H](N)[C@@H]3O)[C@H](N)C[C@@H]2N)[C@H](N)C[C@H]1O` reads 122%.
